From PubChem BioAssay (NCATS)
Results filed as inconclusive are left out. Active and inactive are the calls of the source. Unless noted, calls follow the shape of the dose curve; as a rule, active = well fitted curve in the direction sought with a large enough effect; inconclusive = small, poorly fitted or top-dose-only effect, or another doubt; inactive = no such curve, though single readings can be large; an effect the other way counts as inactive or inconclusive.

Assays:
[1] = qHTS assay for small molecule activators of the nuclear factor-kappa B (NF-kB) signaling pathway (AID 651749; active = well fitted activation curve with a large enough effect in the signal ratio; the % refers to the signal ratio; also: % of control where 0% means no effect); conditions: NF-kB-bla ME-180 cells, beta-lactamase FRET ratio, 16 h; activation: active compounds read high
How it was run: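 Activation measured after 16 hr compound treatment at 37C, 5% CO2, of 2,000 ME-180 cells/well stably expressing an NF-kB response element–driven beta-lactamase reporter, via FRET-disruption fluorescence.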

[2] = qHTS assay for environmental chemicals that activate the Aryl hydrocarbon Receptor (AhR) signaling pathway (AID 651777); conditions: 1A2-DRE human hepatoma cells, luciferase, 24 h; activation: active compounds read high; also: % of control where 0% means no effect; nearly all actives have a fitted effect of over 15% in size
How it was run: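 Measured luciferase activity, read 30 min after One-Glo addition at room temperature, from human hepatoma cells bearing a dioxin response element–CYP1A2 promoter reporter and exposed to compound for 24 hr at 37 C.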

[3] = target: Peroxisome proliferator-activated receptor alpha (Homo sapiens) (UniProt Q07869); test: qHTS assay for small molecule agonists of the peroxisome proliferator-activated receptor alpha (PPARalpha) signaling pathway (AID 651778); conditions: PathHunter PPARalpha complementation, chemiluminescence, 6 h; active compounds read high; also: % of control where 0% means no effect
How it was run: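 Chemiluminescence from complemented enzyme reported PPARalpha activation in cells after 6 hr of compound treatment at 37 C. The detection reagent was incubated for 60 min at room temperature, and compounds were scored as agonists.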

[4] = qHTS assay for small molecule agonists of the antioxidant response element (ARE) signaling pathway measured by Nrf2-dependant transcriptional activity - cell viability counter screen (AID 720653; active = well fitted curve in the direction sought with a large enough effect in the repeat runs; an effect the other way counts as inactive or inconclusive; also: % is scaled to controls: 0 for no effect and ±100 for the full control effect); conditions: ARE-bla HepG2 viability, CellTiter-Glo ATP luminescence, 16 h; active compounds read low
How it was run: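 Cytotoxicity counter screen: intracellular ATP quantified by CellTiter-Glo luminescence in the same ARE-bla HepG2 plates, after 16 h compound exposure and a 2 h beta-lactamase substrate step.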

[5] = qHTS assay for cell viability of HEK293 cells (AID 743288); conditions: ATP luminescence (CellTiter-Glo), 18 h; max response: active compounds read low; also: % is scaled to controls: 0 for no effect and ±100 for the full control effect; nearly all actives have a fitted effect of over 50% in size
How it was run: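 Readout is luciferase-coupled ATP content (CellTiter-Glo luminescence, 30 min room temperature) as a measure of metabolically competent cells. Parental HEK293 cells were plated 5 h or more before compound addition, then treated 18 h at 37 C.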

[6] = qHTS assay for cell viability of the p53RE-bla HCT-116 cell line (AID 743292); conditions: p53RE-bla HCT-116 viability, ATP luminescence, 16 h; series mostly up to 95 µM; also: % is scaled to controls: 0 for no effect and ±100 for the full control effect; nearly all actives have a fitted effect of over 55% in size
How it was run: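 Intracellular ATP of p53RE-bla HCT-116 cells measured by luciferase luminescence following 16 h compound incubation at 37 C; DMSO-only wells served as vehicle controls.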

[7] = target: Nuclear receptor subfamily 1 group I member 2 (Rattus norvegicus) (UniProt Q9R1A7); test: qHTS assay for small molecule activators of the rat pregnane X receptor (rPXR) signaling pathway (AID 651751; call rule not given here; also: 0% is about no effect); conditions: rPXR reporter cells, luciferase (One-Glo), 24 h
Sequence of Nuclear receptor subfamily 1 group I member 2 (Rattus norvegicus) (Q9R1A7 whole entry, looked up): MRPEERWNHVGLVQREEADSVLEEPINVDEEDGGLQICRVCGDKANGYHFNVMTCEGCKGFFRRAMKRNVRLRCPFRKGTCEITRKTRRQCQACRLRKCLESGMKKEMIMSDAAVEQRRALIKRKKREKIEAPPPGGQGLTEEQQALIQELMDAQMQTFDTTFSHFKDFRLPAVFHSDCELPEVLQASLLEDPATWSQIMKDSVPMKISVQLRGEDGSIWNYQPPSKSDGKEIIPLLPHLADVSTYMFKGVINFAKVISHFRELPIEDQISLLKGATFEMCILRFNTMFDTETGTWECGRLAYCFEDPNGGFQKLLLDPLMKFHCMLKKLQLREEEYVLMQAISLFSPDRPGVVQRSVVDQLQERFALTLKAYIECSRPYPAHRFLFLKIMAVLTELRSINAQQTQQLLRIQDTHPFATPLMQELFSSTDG

Sequence of Peroxisome proliferator-activated receptor alpha (Homo sapiens) (Q07869 whole entry, looked up): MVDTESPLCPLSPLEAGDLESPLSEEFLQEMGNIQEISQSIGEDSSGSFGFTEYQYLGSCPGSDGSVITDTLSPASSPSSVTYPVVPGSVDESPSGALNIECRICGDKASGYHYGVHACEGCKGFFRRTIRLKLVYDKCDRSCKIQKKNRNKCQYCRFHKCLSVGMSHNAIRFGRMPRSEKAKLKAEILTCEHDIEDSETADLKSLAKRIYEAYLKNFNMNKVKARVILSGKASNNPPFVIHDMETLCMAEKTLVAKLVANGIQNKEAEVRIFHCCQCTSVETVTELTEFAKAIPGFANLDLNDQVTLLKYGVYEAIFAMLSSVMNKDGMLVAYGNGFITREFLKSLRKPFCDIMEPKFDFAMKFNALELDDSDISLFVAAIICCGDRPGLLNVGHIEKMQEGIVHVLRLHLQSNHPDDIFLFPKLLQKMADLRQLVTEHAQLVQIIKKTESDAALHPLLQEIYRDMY

CNC(=O)N(C)c1nnc(C(C)(C)C)s1
inactive: activation [1] -0.0908% | activation [2] 3.03% | max response [3] -3.93% | max response [4] 4.89% | max response [5] -3.03% | Potency [6] | max response [7] 4.69%
